Bioassay records (PubChem BioAssay)
The list is not random: actives were taken first. Their share in the collection is about 9.4%.
Pf growth 48h: Primary qHTS for delayed death inhibitors of the malarial parasite plastid, 48 hour incubation | P. falciparum luciferase growth in erythrocytes, 48 h | Potency, µM (titrated, usually from 28.7 µM), usual class: inhibitors | 310,000 tested, 5.9% active
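A one-generation exposure of luciferase-tagged malaria parasites in RPMI 1640/Albumax erythrocyte culture, 37 C and 5% CO2. Inhibition is inferred from decreased luminescence after adding detection reagent.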
AMA1 RON2 block: qHTS for Inhibitors of AMA1-RON; Towards Development of Antimalarial Drug Lead: Primary Screen. Plasmodium falciparum AMA1 (3D7) - RON2 peptide interaction. AlphaScreen AMA1-biotinylated RON2 peptide binding. Potency, µM (top dose mostly 58.2 µM), most hits filed as inhibitors. 360,000 tested, 0.2% active. AID 720542, 2013; further: nearly all actives have a fitted effect of over 45% in size
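AMA1 (3D7) with his tag at 25 nM final met compounds first, then biotinylated RON2 peptide at 25 nM; detection used donor plus acceptor beads, 10 µg/mL apiece, read by AlphaScreen after 30 min at room temperature.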
Pf growth 96h: Primary qHTS for delayed death inhibitors of the malarial parasite plastid, 96 hour incubation; 320,000 tested, 6.9% active; P. falciparum luciferase reporter growth, 96 h; Potency, µM (series often up to 28.7 µM), actives largely listed as inhibitors
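Two parasite generations (96 h, 37 C, 5% CO2) of compound exposure in infected erythrocytes (0.05% parasitemia, 2% hematocrit). Luciferase-reporter P. falciparum; decreased luminescence indicates inhibited growth, aimed at apicoplast-acting delayed death.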
SARS PLpro yeast: qHTS of Yeast-based Assay for SARS-CoV PLP; Potency, µM (series often up to 32.9 µM), most hits filed as activators; S. cerevisiae expressing SARS-CoV PLpro, growth rescue; 330,000 tested, 0.19% active; AID 485353, 2010; calls by dose curve; further: nearly all actives have a fitted effect of over 55% in size
Of the large screens only hits and unclear results are named; the others gave an inactive call. Unless noted, the call rests on the fitted dose curve; in most records, active means well fitted curve in the direction sought with a large enough effect; inconclusive means small, poorly fitted or top-dose-only effect, or another doubt; inactive means no such curve, though single readings can be large; an effect the other way counts as inactive or inconclusive.

Cc1ccc([N+](=O)[O-])c(OCCN2CCC(Cc3ccccc3)CC2)c1	AMA1 RON2 block inconclusive
COc1ccc(CCC(=O)Nc2cccc(S(=O)(=O)N3CCCCCC3)c2)cc1	Pf growth 48h inconclusive
COc1ccc(C2c3c(noc3C)CC(C)(O)C2C(C)=O)cc1 (centres undefined)	none
CCN(CC)C1CCN(Cc2c(C(=O)N3CCCCCCC3)nc3ccc(Cl)cn23)C1 (centres undefined)	Pf growth 48h inconclusive, Pf growth 96h 11.7µM, SARS PLpro yeast inconclusive
Cc1cccc(CCNC(=O)c2cc(=O)[nH]c3ccc(Br)cc23)c1	Pf growth 96h 10.4µM (no result: AMA1 RON2 block)
O=C(O)C1CCCCC1C(=O)Nc1ccc(S(=O)(=O)N2CCCCCC2)cc1 (centres undefined)	none
O=C(NC1CCN(S(=O)(=O)c2cccc(F)c2)CC1)c1ccc(F)cc1	Pf growth 48h inconclusive, Pf growth 96h 10µM
COc1ccc(/C=C/C(=O)Nc2cccc(S(=O)(=O)NC3=NCCCCC3)c2)c(OC)c1	Pf growth 48h inconclusive, Pf growth 96h inconclusive
CCc1ccc2[nH]c(=O)c(CN(CCCN3CCOCC3)C(=O)Nc3ccc(F)cc3)cc2c1	Pf growth 48h inconclusive
CC(C)C(c1nnnn1C(C)(C)C)N1CCC(Cc2ccccc2)CC1 (centres undefined)	Pf growth 48h 9.3µM
CCN(CC)CCOc1ccc2c(c1)C(=O)c1cc(OCCN(CC)CC)ccc1-2	Pf growth 48h 4.3µM, Pf growth 96h 6µM (no result: AMA1 RON2 block, SARS PLpro yeast)
O=S(=O)(c1ccccc1F)N1CCN(Cc2cc3c(cc2Br)OCCO3)CC1	Pf growth 48h inconclusive, Pf growth 96h 8.3µM
CC1=C(C(=O)Nc2ccccc2)C(c2ccco2)C(C#N)=C(SCC(=O)Nc2cccc(C)c2C)N1 (centres undefined)	Pf growth 48h 2.6µM, Pf growth 96h inconclusive
Cc1nc2c(C(=O)NCc3ccc4c(c3)OCO4)cnn2c(C)c1Cc1ccc(F)cc1Cl	Pf growth 48h inconclusive, Pf growth 96h 13µM
C/C(CCN1CCc2nc(-c3ccccc3)c(-c3ccccc3)cc2C1)=N\O[C@@H](C)c1cc(-c2c(C)cc(C)cc2C)no1	Pf growth 48h inconclusive, Pf growth 96h 13µM
Cc1cc(C(F)(F)F)nn1CC(=O)NCc1ccco1	Pf growth 96h 1.5µM
Cc1cc(C)cc(C(=O)NCCn2cc(SCC(=O)N3CCOCC3)c3ccccc32)c1	none
CC(=O)Nc1ccc(N/C(=N\S(=O)(=O)c2ccccc2)c2ccccc2)cc1	Pf growth 96h inconclusive
O=C(NC1CCCC1)C(c1ccncc1)N(C(=O)Cc1cccs1)c1ccccc1 (centres undefined)	none
CCCCNC(=O)C1CC(=O)N(CCc2ccccc2)C1 (centres undefined)	none
COc1ccc(C(=O)C[n+]2cn(C(F)F)c3ccccc32)c(F)c1	none
CC(=O)Nc1ccc(Oc2nc(-c3ccccn3)nc3ccccc23)cc1	Pf growth 48h inconclusive, Pf growth 96h 12µM
CC(C)Cn1c(SC(C)C(=O)Nc2ccc3c(c2)OCCO3)nc2ccccc2c1=O (centres undefined)	Pf growth 48h inconclusive (no result: Pf growth 96h)
O=S(=O)(NCC(O)c1ccccc1)c1cc(Cl)sc1Cl (centres undefined)	Pf growth 48h inconclusive
Cc1cccc(CSc2nc(N)c(C#N)c(-c3cccs3)c2C#N)c1	Pf growth 48h 13µM, Pf growth 96h inconclusive
CC(C)COc1ccc(CSCCNC(=S)Nc2ccccc2)cc1	Pf growth 48h inconclusive, Pf growth 96h inconclusive
Cc1nc2nc(C)c(CCC(=O)N3CCN(c4ccccn4)CC3)c(C)n2n1	none
COc1ccc(CN2C(=O)C(Cc3ccccc3)Nc3ncnc(N4CCc5ccccc5C4)c32)cc1 (centres undefined)	Pf growth 48h 7.4µM, Pf growth 96h 5.2µM (no result: AMA1 RON2 block)
Cc1ccnc(NC(=O)c2ccc(S(=O)(=O)N3CCCCC3)cc2)c1	Pf growth 48h inconclusive
COc1ccc(C2CC(c3ccccc3)=NN2C(=O)c2ccc(F)cc2)cc1 (centres undefined)	Pf growth 48h 12µM
Cc1ccc2c(c1)[C@H]1[C@H](CO2)[C@H](c2ccccc2)[C@]2(C)C(=O)Nc3cc(Cl)ccc3C(=O)N12	Pf growth 48h 8.28µM, Pf growth 96h 9.28µM
O=C(O)CSCC(=O)NCc1c(Cl)cccc1Oc1ccccc1	none
CCN(CC)CCn1c(NC(=O)c2ccc(Cl)cc2)nc2ccccc21	Pf growth 96h 3.7µM (no result: Pf growth 48h)
CSCC[C@H](NC(=O)[C@H]1CC[C@H](CNC(=O)[C@@H]2CCCN2)CC1)C(=O)O	none (no result: Pf growth 48h)
COc1ccc(Br)cc1/C=C/c1ccc2cccc(O)c2n1	Pf growth 48h 2.08µM, Pf growth 96h inconclusive
Cc1cc(C(c2ccc(C)o2)c2ccc(C)o2)c(O)c([N+](=O)[O-])c1	none (no result: Pf growth 48h)
C=CCNC(=O)CSc1ncc2c(n1)-c1c(csc1SC)CC2	none
Cc1cc(C)c(NC(=O)COC(=O)CSc2ccc(Br)cc2C)c(C)c1	none
COc1ccc(NC(=O)C2CCCC2)cn1	none
CNc1nc(N/N=C/c2cc3c(cc2[N+](=O)[O-])OCO3)nc(Nc2ccccc2)n1	Pf growth 48h 2.6µM
COc1nnc(-c2ccc(N3CCOCC3)c(NC(=O)c3ccco3)c2)c2ccccc12	Pf growth 48h 7.4µM
COc1ccc(C(C(=O)NCC2CCCO2)N(C(=O)c2snc(C(N)=O)c2N)c2ccccc2C)cc1OC (centres undefined)	Pf growth 48h 11.7µM
COc1ccccc1NC(=O)N(CCCN1CCOCC1)Cc1cc2cc3c(cc2[nH]c1=O)OCO3	Pf growth 96h 8.3µM
O=C(CC12CC3CC(CC(C3)C1)C2)NCC(c1ccc(F)cc1)N1CCOCC1 (centres undefined)	Pf growth 48h 12µM, Pf growth 96h 12µM
COc1ccc(-c2n[nH]c3c2C(c2ccc(OC)c(OC)c2)N(c2ccccc2)C3=O)cc1 (centres undefined)	Pf growth 96h 0.12µM (no result: Pf growth 48h)
Cc1ccc(C(=O)N2CCCC2)cc1S(=O)(=O)N1CCOCC1	none
O=C1NN=C(c2ccccc2)CC1c1ccc(Cl)cc1Cl (centres undefined)	Pf growth 96h inconclusive
O=C(NC1CC1)c1ccc2c(c1)N(Cc1ccccc1)CCS2	Pf growth 96h 11.7µM
CN(C)CCNc1nc(S(=O)(=O)c2ccccc2)c(Cl)s1	none
CCCc1nc2oc3c(NCCN(C)C)ncnc3c2c2c1CCCC2	Pf growth 48h 13µM, Pf growth 96h inconclusive
O=C(NCCCN1CCCC1=O)Nc1ccc(Cl)cc1Cl	none
C=CCNC(=S)NN=C1CCCCCCC1	Pf growth 48h 8.3µM
O=C(CN(Cc1cccs1)C(=O)CCC(=O)Nc1nccs1)NCc1ccccc1	none
COc1cc(-c2nc3ccc(N4CCN(C)CC4)cc3[nH]2)cc(OC)c1OC	Pf growth 48h 9.3µM, Pf growth 96h 3.7µM
CCCN1CCN(C(=O)c2ccc3nc(CC)c(CC)nc3c2)CC1	none
